Bioassay records as filed in PubChem.
IDH1 R132H inh – human IDH1 R132H inhibition. O75874. IDH1-R132H enzyme, NADPH consumption, diaphorase/resazurin fluorescence. Potency, µM (top dose mostly 76.6 µM), for inactives: top-dose activity change, negative = inhibition, usual class: inhibitors. 390,000 compounds, 0.093% hits. AID 602179; note: potency is the fitted concentration of half-maximal effect; % is set by controls: 0 for no effect and ±100 for the full control effect; nearly all actives have a fitted effect of over 65% in size
Target sequence (O75874 whole entry R132H, stated change not applied): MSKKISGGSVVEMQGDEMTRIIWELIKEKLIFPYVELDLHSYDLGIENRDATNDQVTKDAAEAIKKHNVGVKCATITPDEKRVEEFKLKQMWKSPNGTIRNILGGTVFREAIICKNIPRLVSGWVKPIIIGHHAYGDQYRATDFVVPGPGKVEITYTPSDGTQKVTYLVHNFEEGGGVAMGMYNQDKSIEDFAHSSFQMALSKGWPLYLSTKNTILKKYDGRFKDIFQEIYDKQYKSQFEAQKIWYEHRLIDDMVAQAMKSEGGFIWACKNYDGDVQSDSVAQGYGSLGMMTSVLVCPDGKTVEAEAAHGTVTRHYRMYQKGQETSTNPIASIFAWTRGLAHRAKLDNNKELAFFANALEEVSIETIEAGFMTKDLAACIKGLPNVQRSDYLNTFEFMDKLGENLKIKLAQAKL
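IDH1-R132H (0.5 ug/mL dispensed) in pH 7.5 Tris buffer was preincubated 30 min with compound, then given a substrate mix of 0.016 mM NADPH and 2 mM alpha-KG for 80 min at room temperature; remaining NADPH was read by diaphorase/resazurin fluorescence.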
Giardia killer – Giardia lamblia killing; Giardia lamblia trophozoite viability; activity change, % at 7.66 µM, hits read low; 340,000 compounds, 0.15% hits; in the data active = activity change below about -80%; inconclusive = between about -30% and that limit;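 note: parasites exposed to compound for two days anaerobically before the ATP read; % is set by controls: 0 for no effect and ±100 for the full control effect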
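Each well holds 100 Giardia trophozoites and compound. After two days (48 hrs) at 37 deg C in anaerobic conditions, ATP is quantified by luminescence.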
Nrf2 block – inhibitors of Nrf2 signaling. A549 ARE-Fluc reporter, luciferase luminescence, 18-24 h. Potency, µM (top dose mostly 46 µM), for inactives: at the top dose activity change, negative = inhibition, actives largely listed as inhibitors. 360,000 compounds, 2.1% hits; note: potency is the fitted concentration of half-maximal effect; % is set by controls: 0 for no effect and ±100 for the full control effect; nearly all actives have a fitted effect of over 60% in size
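In this cell-based qHTS, ARE-driven firefly luciferase in A549 cells reports Nrf2 activity; the luminescent signal after BugLite lysis is the measured value, with a prior CellTiter-Fluor read for cell health.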
A549 tox-1 – kills or reduces viability of A549 cells in Nrf2 counter-screen; A549 ARE-Fluc cells, CellTiter-Fluor viability, 18-24 h; Potency, µM (series often up to 46 µM), for the others: top-dose activity change, negative = cytotoxicity, usual class: inhibitors; 390,000 compounds, 0.16% hits; note: potency is the fitted concentration of half-maximal effect; % is set by controls: 0 for no effect and ±100 for the full control effect
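Cytotoxicity counterscreen: CellTiter-Fluor fluorescence was measured in A549 ARE_Fluc cells after 18-24 h of compound exposure in a concentration series. The subsequent BugLite luminescent read reports ARE-luciferase activity.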
Nrf2 ARE act – activates Nrf2 signaling. AREc32 ARE-luciferase reporter (MCF7-derived line), luminescence, 24 h. Potency, µM (series often up to 46.1 µM), for the others: at the top dose activation, most hits filed as activators. 410,000 compounds, 0.31% hits; note: potency is the fitted concentration of half-maximal effect; % of control where 0% means no effect; nearly all actives have a fitted effect of over 65% in size
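Luminescent ARE reporter assay in AREc32_Fluc cells: overnight plating at 37 deg C, 24 hr compound incubation, Steady-Glo added, 30 min RT before reading.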
Apoferritin bind – binds horse apoferritin like a general anesthetic | P02791 | apoferritin/1-aminoanthracene competitive binding, fluorescence | Potency, µM (doses to about 77.5 µM), for the others: at the top dose activity change, negative = displacement, usual class: inhibitors | 350,000 compounds, 0.074% hits | AID 485281; note: potency is the fitted concentration of half-maximal effect; % is set by controls: 0 for no effect and ±100 for the full control effect; nearly all actives have a fitted effect of over 20% in size
Target sequence (P02791 2-175 limits assumed): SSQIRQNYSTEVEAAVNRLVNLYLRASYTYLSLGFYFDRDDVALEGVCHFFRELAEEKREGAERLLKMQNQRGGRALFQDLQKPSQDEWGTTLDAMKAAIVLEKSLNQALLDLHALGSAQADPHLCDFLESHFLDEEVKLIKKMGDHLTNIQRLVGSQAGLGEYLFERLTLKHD
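Apoferritin-based anesthetic binding model; compound displacement of fluorescent 1-AMA measured as endpoint fluorescence after 10 minutes at room temperature, scaled to free-ligand and complex controls.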
FLuc counter 3 – firefly luciferase inhibition, Nrf2 hit validation; shares compounds with Nrf2 block; purified firefly luciferase, luminescence inhibition; Potency, µM (series often up to 57.5 µM), for the others: at the highest dose activity change, negative = inhibition, hits mostly inhibitors; 1,400 compounds, 4% hits; note: potency is the fitted concentration of half-maximal effect; % is set by controls: 0 for no effect and ±100 for the full control effect; nearly all actives have a fitted effect of over 65% in size
A549 tox-2 – A549 cytotoxicity, Nrf2 inhibitor counterscreen. shares compounds with Nrf2 block. A549 ARE-Fluc cells, cytotoxicity counterscreen. Potency, µM (top dose mostly 46.1 µM), without a hit: at the top dose activity change, negative = cytotoxicity, hits mostly inhibitors. 1,400 compounds, 2% hits;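 note: potency is the fitted concentration of half-maximal effect; cells exposed to compounds for 18 to 24 hours; % is set by controls: 0 for no effect and ±100 for the full control effect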
ARE-Fluc inh – reduces Nrf2 ARE reporter signal in A549 cells; shares compounds with Nrf2 block; A549 ARE-firefly luciferase reporter, luminescence; Potency, µM (titrated, usually from 46.1 µM), inactives show at the top dose activity change, negative = inhibition, hits mostly inhibitors; 1,400 compounds, 74% hits; AID 720524; note: potency is the fitted concentration of half-maximal effect; % is set by controls: 0 for no effect and ±100 for the full control effect; nearly all actives have a fitted effect of over 65% in size
Starred values were filed as active, the others as inactive; ? = inconclusive; / = no result shown. Hits are enriched below; roughly 2.3% of the tested compounds scored in any of these assays. Unless noted, calls come from the whole dose curve; as a rule, active = well fitted curve in the direction sought with a large enough effect; inconclusive = small, poorly fitted or top-dose-only effect, or another doubt; inactive = no such curve, though single readings can be large; an effect the other way counts as inactive or inconclusive.

SMILES | IDH1 R132H inh | Giardia killer | Nrf2 block | A549 tox-1 | Nrf2 ARE act | Apoferritin bind | FLuc counter 3 | A549 tox-2 | ARE-Fluc inh
CCOc1ccc(C(=O)Nc2ccc3nc(SCC(=O)N(C)c4ccccc4)sc3c2)cc1 | -5% | / | 5.8µM* | -9% | 0% | 45% | ? | -11% | 8.2µM*
Cc1c(P(=S)(c2ccccc2)c2ccccc2)c2ccccc2n1C/C=C/c1ccccc1 | / | / | 8% | -1% | / | / | / | / | /
c1ccc2c(c1)OCC(CNc1ncnc3sccc13)O2 (stereo unspecified) | -6% | -11 | 1.5µM* | -5% | 6% | 1% | -23% | -4% | 1.2µM*
CC(C)N1CCc2c(sc(NC(=O)c3ccc(S(=O)(=O)N4CCOCC4)cc3)c2C#N)C1 | -10% | -4 | -7% | -10% | 0% | -5% | / | / | /
O=C(NNC(=S)Nc1cccc(C(F)(F)F)c1)c1ccc(Cl)cc1Cl | 0% | -11 | ? | 2% | 4% | -7% | / | / | /
O=C(c1cc(S(=O)(=O)N2CCN(c3ccccc3)CC2)ccc1Cl)N1CCCC(C(F)(F)F)C1 (stereo unspecified) | -3% | 7 | 4.6µM* | -14% | 0% | / | 2% | -1% | 5.2µM*
Cc1ccc(C(=O)N2CCN(c3ccc(NC(=O)c4ccc5c(c4)OCCO5)cc3)CC2)cc1 | 14% | -12 | 7.3µM* | -19% | 0% | -12% | 0% | -22% | ?
C=CCSC1=N/C(=C\c2sccc2C)C(=O)S1 | -7% | 5 | 2% | -13% | 4% | -24% | / | / | /
COc1ccc(CCNc2ncnc3c2oc2ccccc23)cc1OC | 8% | -1 | 5.2µM* | -8% | 3% | -13% | -19% | -13% | 4.1µM*
COc1cccc(CNC(=O)Cn2nc(C)c3c(C)n(-c4ccc(C)cc4)nc3c2=O)c1OC | -4% | -1 | -12% | 4% | 0% | -12% | / | / | /
COc1ccc(CN(C)C(=O)/C=C/c2ccc(S(=O)(=O)N3CCCCCC3)cc2)cc1 | -3% | -10 | 9.2µM* | -15% | 2% | / | -12% | -18% | ?
Cc1cc2c(s1)c1cnn(Cc3ccc(F)cc3Cl)c(=O)c1n2C | / | / | 4% | 0% | / | / | / | / | /
Cc1ccc2scc(N3CCCCC3C)c(=O)c2c1 (stereo unspecified) | 6% | / | / | -11% | 3% | 1% | / | / | /
Cc1ccc(N/C(N)=N/c2nc3c(c(=O)[nH]2)CCCC3)c(C)c1 | 0% | -10 | -33% | -17% | 0% | -6% | / | / | /
CC(C)Cn1c(N)c(C(=O)CSc2ccc3c(c2)OCCO3)c(=O)n(C)c1=O | -10% | 0 | 0.65µM* | -29% | 0% | -9% | -1% | -5% | 1.8µM*
COC(=O)C1=C(C)N(Cc2ccccc2)C(=O)N[C@H]1c1cccc(C(F)(F)F)c1 | -6% | -1 | ? | 4% | 5% | -17% | / | / | /
COc1ccc(C(=O)N2CCN(c3ccc([N+](=O)[O-])c(NCCc4ccc(OC)c(OC)c4)c3)CC2)cc1 | 14% | 28 | 2.9µM* | ? | 3% | -21% | 1% | -24% | 5.8µM*
CC1CCCCC1NC(=S)NC(=O)c1sc2ccccc2c1Cl (stereo unspecified) | 0% | -1 | -11% | -6% | 0% | -22% | / | / | /
Cc1nc(SCC(=O)c2cccs2)c2oc3ccccc3c2n1 | 5% | -12 | -13% | -5% | 13% | ? | / | / | /
O=C(CN1CCOCC1)Nc1nc(-c2ccccc2)cs1 | -9% | 6 | 16% | 1% | 4% | -8% | / | / | /
O=S(=O)(c1ccccc1)N1CCC(O)(CSc2ccc(Cl)cc2)CC1 | 0% | 6 | 9.2µM* | -9% | 0% | -4% | 3% | -4% | /
COc1ccc(CNC(=O)c2cc(C)nc3c2c(C)nn3-c2cccc(Cl)c2C)cc1 | -8% | / | ? | -11% | -1% | -11% | / | / | /
O=c1oc2ccccc2cc1-c1nc(-c2cccc(Cl)c2)cs1 | -4% | / | / | 7% | 28% | 33% | / | / | /
